Screens (PubChem)
In the library only some 3.4% were active in any assay of this set; here they are far more common.
TEAD-YAP inh = TEAD-YAP interaction inhibition | HEK-TIYL cells, TEAD-Gal4/YAP UAS-luciferase luminescence | inhibition, % at 9.12 µM | 1.4% of 640,000 active; in the data active = inhibition above about 32%;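 note: 0% = median of test compound wells and 100% = reference inhibitor wells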
GPR151 ag = activators of human GPR151; Q8TDV0; PathHunter beta-arrestin GPR151 cells, luminescence; activation, % at 11.2 µM; 1% of 650,000 active; AID 1508602; in the data active = activation above about 4.9%;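 note: 0% = median of compound wells and 100% = cells with positive control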
Target sequence (Q8TDV0 whole entry, looked up): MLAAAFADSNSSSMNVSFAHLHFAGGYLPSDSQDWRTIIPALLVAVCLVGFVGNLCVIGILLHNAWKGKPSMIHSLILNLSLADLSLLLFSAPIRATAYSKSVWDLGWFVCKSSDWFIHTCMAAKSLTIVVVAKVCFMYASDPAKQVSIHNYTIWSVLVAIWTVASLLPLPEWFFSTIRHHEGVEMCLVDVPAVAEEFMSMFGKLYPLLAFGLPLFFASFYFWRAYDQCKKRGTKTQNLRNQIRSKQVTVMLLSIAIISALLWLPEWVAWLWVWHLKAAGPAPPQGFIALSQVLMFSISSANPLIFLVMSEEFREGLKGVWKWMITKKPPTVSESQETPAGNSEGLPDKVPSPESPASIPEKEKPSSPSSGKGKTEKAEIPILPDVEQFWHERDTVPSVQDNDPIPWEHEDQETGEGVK
MITF inh = human MITF inhibition, primary screen. O75030. AlphaScreen MITF homodimerization, bead proximity signal. inhibition, % at 2.6 µM. 0.91% of 650,000 active. AID 1259374; in the data active = inhibition above about 50%;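 note: 0% = vehicle wells with protein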
FBW7 act = human FBW7 E3 ligase activation, primary screen | AlphaScreen FBW7–phospho-cyclin E peptide binding, activator screen | normalized activity (activation), % at 26.1 µM | AID 1259310 | 0.13% of 650,000 active; in the data active = normalized activity above about 1.9%;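 note: purified mutant Fbw7 with reduced substrate affinity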
GPR151 confirm = confirmation of human GPR151 activators; AID 1508609; shares compounds with GPR151 ag; GPR151 PathHunter beta-arrestin cells, luminescence, 90 min; % of EA-reagent control over plate median; activation, % at 11.2 µM; 6,700 tested, under 10 active;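 active = mean percent activation across replicates above the confirmation screen cutoff of 4.91%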
GPR119 counter = activates human GPR119 in a GPR151 counter-screen | 0.3% of 6,700 active | AID 1508611 | activation, % at 11.2 µM | GPR119 PathHunter beta-arrestin cells, luminescence, 90 min; 0 = compound-well median, 100 = enzyme-acceptor control | shares compounds with GPR151 ag;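 active = mean percent activation in the counterscreen above 29.09%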;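 note: counterscreen on off-target GPR119 to flag nonselective hits from the GPR151 activator screen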
An asterisk follows results filed as active.

`CCNC(=O)/C(=C/c1cccc([N+](=O)[O-])c1)NC(=O)c1ccc(C)cc1` gave TEAD-YAP inh -2, GPR151 ag 5.9*, MITF inh 3, FBW7 act 1, GPR151 confirm 1 and GPR119 counter -2.
Screening CCn1c(SCC(=O)c2ccccc2)nnc1-c1ccccn1 returned TEAD-YAP inh -58, GPR151 ag 0, MITF inh 6 and FBW7 act -1.
Screening CC1CN(C(=O)CCC(=O)NC2CCCC2)c2cc(Cl)ccc2O1 (configuration not stated) returned TEAD-YAP inh -4, GPR151 ag 0, MITF inh -3 and FBW7 act 0.
N/C(=N\OC(=O)CSc1ccccc1)c1cccc(Br)c1 was read as TEAD-YAP inh -9, GPR151 ag 1, MITF inh 19 and FBW7 act 0.
O=c1oc2ccc(Cl)cc2cc1-c1nnc(-c2ccccc2Cl)o1 was read as TEAD-YAP inh -1, GPR151 ag 5.6*, MITF inh 2, FBW7 act 0, GPR151 confirm 0 and GPR119 counter -12.
`CC(=O)Nc1ccc(NC(=O)c2ccc3nc(-c4cccc(C(C)=O)c4)sc3c2)cc1` gave TEAD-YAP inh 1, GPR151 ag -1, MITF inh -17 and FBW7 act 0.
Screening CCNC(=S)N1CCN(c2ccccc2OC)CC1 returned TEAD-YAP inh 1, GPR151 ag 1, MITF inh -9 and FBW7 act 0.
Cc1cc(CN(C)C(=O)CC2(c3ccccc3C)CC(=O)N(Cc3cccnc3)C2=O)n[nH]1 (configuration not stated) was read as TEAD-YAP inh -9, GPR151 ag 1, MITF inh -5 and FBW7 act 0.
O=C(NC1CC1)c1cc(=O)[nH]c2ccc(Br)cc12 was read as TEAD-YAP inh -15, GPR151 ag 6.2*, MITF inh 3, FBW7 act 0, GPR151 confirm 0 and GPR119 counter 20.
Cc1ccc(-c2nnc(N)s2)cc1C was read as TEAD-YAP inh -33, GPR151 ag 5.6*, MITF inh 1, FBW7 act 0, GPR151 confirm -1 and GPR119 counter 1.
`COc1ccc(Cc2nn3c(-c4ccc(C)cc4)nnc3s2)cc1` gave TEAD-YAP inh 8, GPR151 ag 6.4*, MITF inh 12, FBW7 act 0, GPR151 confirm 0 and GPR119 counter 0.
`O=C1c2ccc([N+](=O)[O-])cc2C(=O)N1CCCCN1C(=O)c2ccc([N+](=O)[O-])cc2C1=O` gave TEAD-YAP inh 1, GPR151 ag 2, MITF inh 0 and FBW7 act 0.
Screening CC1=C(C(=O)OC(C)C)C(c2ccc(Cl)c(Cl)c2)C2=C(CC(c3ccccc3)CC2=O)N1 (configuration not stated) returned TEAD-YAP inh 9, GPR151 ag 1, MITF inh 6 and FBW7 act 0.
For Cc1ccc(SC2CC(=O)N(c3ccc(F)cc3F)C2=O)cc1 (configuration not stated) the results were TEAD-YAP inh 0, GPR151 ag 9.8*, MITF inh -8, FBW7 act 0, GPR151 confirm -1 and GPR119 counter -5.
For C=CCc1cc(Cl)ccc1OCCNCCCOC the results were TEAD-YAP inh 10, GPR151 ag 0, MITF inh 25 and FBW7 act 0.
For FC(F)(F)c1cccc(CNc2nc(N3CCOCC3)nc3nc[nH]c23)c1 the results were TEAD-YAP inh -4, GPR151 ag -2, MITF inh 0 and FBW7 act 0.
`COc1ccccc1NC(=O)CC(O)(C(F)(F)F)C(F)(F)F` gave TEAD-YAP inh 14, GPR151 ag 5.8*, MITF inh 3, FBW7 act 0, GPR151 confirm 0 and GPR119 counter 1.
Screening COc1ccc(NC(=S)NN2CCOCC2)cc1OC returned TEAD-YAP inh -4, GPR151 ag 14*, MITF inh -12, FBW7 act 0, GPR151 confirm 1 and GPR119 counter 2.
